# In all, about 33,000 sequences were measured (“E-score (-0.5 to 0.5)”: median about -0.054, highest 2% from about 0.39 on). Shown is part of a subset that was picked to be rich in the highest values.
# Molecular target: Ylr278c (UniProt Q05854)
# Experiment: PBM E-score (8-mer binding enrichment) (E-score (-0.5 to 0.5)); higher = stronger / more preferred TF binding
# Details: protein concentration: 200 nM; construct: GST-DNA-binding domain
# Method: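 Universal 'all 10-mer' protein binding microarrays (Agilent AMADID 015681) probed with GST-tagged S. cerevisiae TFs (full-length or DBD) made by in vitro transcription/translation (PURExpress), about 100-200 nM. Bound TF was detected with fluorescent anti-GST. Each ungapped 8-mer (which stands for itself and its reverse complement) is scored by the PBM enrichment score (E-score), a modified Wilcoxon-Mann-Whitney statistic from -0.5 to +0.5, computed with the Universal PBM Analysis Suite. Scale: above 0.35 generally sequence-specific binding.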
# Sequence of UniProt Q05854 (Q05854 whole entry): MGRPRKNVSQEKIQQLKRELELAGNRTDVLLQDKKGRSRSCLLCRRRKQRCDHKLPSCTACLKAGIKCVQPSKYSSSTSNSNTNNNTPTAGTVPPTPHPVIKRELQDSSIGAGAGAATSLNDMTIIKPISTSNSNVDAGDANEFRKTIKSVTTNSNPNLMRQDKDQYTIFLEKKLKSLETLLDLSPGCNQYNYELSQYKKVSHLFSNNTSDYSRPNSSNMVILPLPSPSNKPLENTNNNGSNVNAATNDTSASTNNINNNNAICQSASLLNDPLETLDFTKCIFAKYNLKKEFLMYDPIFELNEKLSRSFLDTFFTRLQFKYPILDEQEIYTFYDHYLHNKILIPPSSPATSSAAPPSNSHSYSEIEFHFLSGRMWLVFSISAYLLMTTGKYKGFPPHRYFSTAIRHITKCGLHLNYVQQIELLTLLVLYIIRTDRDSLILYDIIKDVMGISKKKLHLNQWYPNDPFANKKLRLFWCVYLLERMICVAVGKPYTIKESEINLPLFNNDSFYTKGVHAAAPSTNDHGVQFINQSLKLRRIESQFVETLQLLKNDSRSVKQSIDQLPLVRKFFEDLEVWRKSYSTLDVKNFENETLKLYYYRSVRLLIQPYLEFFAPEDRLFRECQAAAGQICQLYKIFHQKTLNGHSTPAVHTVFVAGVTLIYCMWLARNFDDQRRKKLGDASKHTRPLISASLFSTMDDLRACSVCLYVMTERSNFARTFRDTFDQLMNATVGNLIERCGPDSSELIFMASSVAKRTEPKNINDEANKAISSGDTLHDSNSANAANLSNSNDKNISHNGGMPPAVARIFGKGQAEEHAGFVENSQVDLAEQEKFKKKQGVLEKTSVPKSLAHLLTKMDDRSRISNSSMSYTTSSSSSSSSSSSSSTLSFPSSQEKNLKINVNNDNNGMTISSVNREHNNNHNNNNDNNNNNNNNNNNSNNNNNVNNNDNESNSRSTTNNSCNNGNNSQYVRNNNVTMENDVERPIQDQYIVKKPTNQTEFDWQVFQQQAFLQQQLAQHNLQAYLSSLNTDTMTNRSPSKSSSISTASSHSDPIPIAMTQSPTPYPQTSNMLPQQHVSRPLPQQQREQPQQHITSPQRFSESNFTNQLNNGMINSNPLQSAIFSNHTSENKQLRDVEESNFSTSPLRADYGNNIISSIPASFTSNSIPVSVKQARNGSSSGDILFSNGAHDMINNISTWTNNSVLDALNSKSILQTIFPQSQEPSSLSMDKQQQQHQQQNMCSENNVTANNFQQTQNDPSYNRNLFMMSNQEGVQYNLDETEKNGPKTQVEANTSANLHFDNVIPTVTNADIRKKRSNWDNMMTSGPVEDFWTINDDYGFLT
row,Sequence,PBM E-score
1,CTCGACCA,-0.232
2,GGGAGAAA,0.0906
3,ACGCCGGG,0.365
4,AGGAATTC,-0.0584
5,ATACCGGC,0.354
6,AAGGCCGG,0.434
7,ATCCGAAC,0.344
8,AAAACTCC,0.386
9,CACGGAGA,0.429
10,CCATCGCC,0.075
11,AATTCCCG,0.345
12,ATGCTGCA,-0.178
13,ATTGAACG,-0.114
14,GGATCGCA,-0.0558
15,CGGAGAGC,0.389
16,ACCTACAA,-0.178
17,CCCGAAAA,0.294
18,CCGCTCCA,0.064
19,GACGGAGC,0.378
20,TCCGAAAA,0.431
21,CCGGGTTC,0.337
22,AAGCCACG,-0.0652
23,GAACTACC,0.0269
24,CGTATGCC,0.107
25,GTGTCGGA,0.417

row,Sequence,PBM E-score
1,CGACCGGA,0.409
2,ATTGTCCG,0.452
3,GGGAGCGA,-0.116
4,AGGCCTTC,-0.221
5,CCGGAAAG,0.319
6,CGAGAACG,0.232
7,AAACGCCG,0.412
8,AGAGGTGC,0.0557
9,AGGAATAG,0.102
10,CCCGGGAA,0.348
11,CAGACTGG,-0.271
12,TGGGAGAA,-0.208
13,TTCCGCAA,0.298
14,ATATTCCC,0.277
15,ACATCGGA,0.377
16,CCTCCGAA,0.441
17,AGATTGGG,0.0161
18,CCTCCGGC,0.448
19,CGGCGGAC,0.411
20,CATCCGTA,0.183
21,CAACTGCA,-0.174
22,CTTTCGGA,0.451
23,GATCTCAC,0.0769
24,CCACTTCC,0.0941
25,AGGACCGA,0.0864

row,Sequence,PBM E-score
1,GATCGGAA,0.408
2,TAACTTGA,-0.237
3,CCAGCCTC,-0.302
4,TTAAAAAA,-0.12
5,AATGCTGC,-0.0877
6,CAAGCTGC,-0.103
7,CACGGAGG,0.394
8,GAGACTAC,0.0263
9,GTATGCGA,-0.0635
10,AAATCCGT,0.362
11,AAGACGTA,-0.154
12,GCCAGTTA,-0.0644
13,GGCATCTA,-0.0448
14,GCACTCGC,0.0715
15,AACTTCCA,0.0686
16,ATCCCGTG,0.212
17,ATTCGGAG,0.422
18,AAAGCCGT,0.137
19,AATGCATT,-0.0548
20,TGGACTAA,-0.188
21,GCTACAAA,-0.0551
22,GAGCGCTC,0.0431
23,ATCTCCCG,0.301
24,GCATTGGA,0.0238
25,ATTCCGGG,0.443

row,Sequence,PBM E-score
1,AGAAGGCC,0.0969
2,ACTCCAAG,-0.198
3,AGGAGTAG,-0.00627
4,ACACCGGC,0.355
5,GGAAGTAC,0.253
6,GGTCGGAA,0.338
7,ATTTCTGC,0.184
8,TAAGAGGA,-0.0178
9,ACCGGAAA,0.369
10,AAGTCCGG,0.481
11,ATTTGTCA,-0.182
12,TATTGAAA,0.0175
13,ATTTTCCA,0.0304
14,ACCTCCTC,-0.0564
15,ACTCCGAG,0.478
16,ATGCCGCG,0.304
17,TAATGGGA,-0.256
18,GTCTCCGA,0.417
19,AAATTCCC,0.254
20,GTTTCGGA,0.4
21,GCCGGCAC,0.304
22,ACCGGTAA,0.297
23,ACATTGAG,-0.114
24,ATCCGGTC,0.346
25,ACCGGCGC,0.351

row,Sequence,PBM E-score
1,AAGCATAT,-0.014
2,AGGGGATG,-0.112
3,ACTCGCAT,-0.0232
4,CTTAGGTA,-0.0818
5,CGGCGGCC,0.322
6,TAGCCATA,-0.329
7,CAGCCGGA,0.434
8,ATCTCTGG,-0.239
9,CTCCCCGA,0.268
10,AATCCACG,0.0023
11,GGTTGATA,-0.0138
12,AAAGCACA,-0.103
13,AGATCCGG,0.41
14,ACGCTCCG,0.399
15,ATCATGAT,-0.14
16,AGGAGCAA,-0.0147
17,AGGGGATC,-0.0127
18,TATCCTGA,-0.121
19,TAGTTTCA,-0.0254
20,GACCTGAC,-0.198
21,AACCCGGG,0.319
22,CTCCGAAA,0.477
23,TAGATAAA,-0.0204
24,CGTCCGCC,0.319
25,CGCCCGGC,0.292

row,Sequence,PBM E-score
1,AAGTCGCT,-0.163
2,CCGGAGCG,0.458
3,CTCCGGAC,0.477
4,GAATCGGA,0.409
5,AACCGATA,0.0662
6,CTGACTTC,0.088
7,AGCACCGC,0.121
8,GGGATATA,0.151
9,CGCGGATC,0.272
10,CCGGAATA,0.434
11,CGGACCCG,0.394
12,CCGGGGCA,0.293
13,ATTGAACC,-0.0437
14,GCAACTCC,0.327
15,CTCAGGAC,-0.159
16,CGACGCGC,0.21
17,GCCCCGGC,0.259
18,CAACTCCA,0.0206
19,TAACCGGA,0.431
20,CACTCCGC,0.393
21,AATCCGTA,0.195
22,ATTGTAGG,-0.0526
23,ATAAGTTA,-0.103
24,TCTCGGCA,0.266
25,AATTCCAT,0.0569

row,Sequence,PBM E-score
1,GCTCCGGA,0.464
2,AGATCGCC,-0.00696
3,GGTTCGGA,0.42
4,AATCCGAA,0.39
5,CAAGGAGA,-0.105
6,CGCCCGAA,0.111
7,ACGGACTA,0.315
8,GCCCCGAA,0.301
9,AATTCCGG,0.48
10,ATCGGGGG,0.209
11,ACTCCGAC,0.481
12,CCCCCGGC,0.254
13,CCAGGTCA,-0.253
14,GTGGAGTA,-0.135
15,CGGACTCC,0.423
16,ATGTCGGC,0.0736
17,GACAATTA,0.0117
18,CCGGAGCC,0.422
19,CAACCGGC,0.27
20,GTGGGTGA,0.0373
21,ATCTAGTC,0.0095
22,AGATCCGC,0.37
23,TCGGTCAA,0.0369
24,ACTCGGAT,0.251
25,ACTCGGTG,0.0389

row,Sequence,PBM E-score
1,TGTGTCAA,-0.227
2,GGTCTCTA,-0.21
3,CGGAATTA,0.466
4,GGGATTAA,0.223
5,ACCGGGAA,0.352
6,AATCCGCC,0.319
7,CGCCGATA,0.37
8,GGGCCGGA,0.418
9,ATAACTTG,-0.14
10,ACCGGGAT,0.388
11,ATATTCCA,0.0484
12,CCGATTAA,0.333
13,AATGGAAT,0.0961
14,AGTCGGGG,0.282
15,TGCCGAAA,0.325
16,ATTCCGTG,0.361
17,AATTCCAA,-0.00843
18,CACCGGGA,0.352
19,CAGTATGG,-0.195
20,CAGGCGGA,0.327
21,CGCCGAAG,0.365
22,GTACGGAA,0.31
23,GTGTGGTA,-0.165
24,CTCGATGA,-0.12
25,ATGGATGC,-0.0459

row,Sequence,PBM E-score
1,CGAGCTTC,0.028
2,ACATTGCA,-0.0533
3,ACCGCGGT,0.178
4,CAGCTTCC,-0.0366
5,AAACTCTG,-0.126
6,ACGGGATC,0.109
7,AACCACTG,-0.136
8,GTTCGGGA,0.277
9,AAAGTCCG,0.482
10,AAATGTGA,-0.146
11,CGCGCGGA,0.398
12,GGGTAACC,-0.0903
13,GACCCCGA,0.336
14,AGGACCGC,0.227
15,TCAGCACA,-0.175
16,ATGCACCG,0.178
17,GGACCGGA,0.442
18,GCATCGGA,0.437
19,AAACCCTC,-0.0128
20,CTGGAATC,-0.0172
21,ATTTCGGC,0.275
22,ACTCATGG,-0.191
23,CGCGTCCA,0.0142
24,ATACGATA,-0.118
25,AACGCCGT,0.272

row,Sequence,PBM E-score
1,ACTTAAGG,-0.105
2,TAGCCGGA,0.42
3,CGGATTCA,0.161
4,ATGTCCCG,0.319
5,CGTGGCCC,-0.0746
6,GGTCGGAC,0.355
7,AGGAACAG,-0.279
8,GACCGGAC,0.383
9,AGAGGCTA,-0.164
10,AGCCCGGG,0.328
11,ATGTTCCG,0.429
12,TCCGCCGA,0.437
13,GCGGAAAA,0.379
14,AATCCCGA,0.42
15,AGCCCTTA,-0.232
16,ATATCGGA,0.391
17,AAAGAGTG,-0.158
18,CAACACCG,0.212
19,GTCGGGCA,0.0838
20,GAGTCGAC,0.00525
21,AGACTCCG,0.418
22,CCTCCGCA,0.359
23,AACTTCTG,-0.197
24,CAACCCCG,0.397
25,ACGCCGTC,0.276

row,Sequence,PBM E-score
1,CCTCGGCG,0.359
2,CCCTCTAG,-0.311
3,CCTGTCCC,-0.128
4,CTTTCGTA,-0.173
5,ATGCAAGA,-0.214
6,TAGGGACA,-0.0143
7,ATGGCCAT,0.0373
8,AAGCGTTG,-0.256
9,CTGGTTGC,0.123
10,ATACTCCG,0.487
11,CCTCCTGC,-0.182
12,ATCCCCCC,-0.298
13,ACTCCCGA,0.217
14,CGTCTATC,0.0841
15,GACTTGAC,-0.059
16,TATCCTCA,-0.0486
17,CACCGGCC,0.273
18,AGGAGCGA,-0.0963
19,CCTTGAAC,-0.189
20,CTCTCCAA,0.0897
21,CCACTCCA,-0.0346
22,CCTAGTAA,0.00285
23,AGGATCCC,0.113
24,TCCCTGAA,-0.217
25,ACTATTGC,0.0531

row,Sequence,PBM E-score
1,CGAGTCCG,0.391
2,AGTCGGAA,0.408
3,AAAGCGAT,0.0361
4,CAGGGGAC,-0.151
5,ATACGGAG,0.425
6,AGCCGTAT,-0.0908
7,GCTTTCCA,-0.0584
8,ATCCCGCC,0.297
9,GCTCCAAA,-0.172
10,CTCCGAAC,0.457
11,GTGGAGAA,-0.0956
12,ACAGGCCG,0.156
13,GAGACTCC,0.249
14,CGGCCGGC,0.409
15,GAGGAGAC,-0.0694
16,AACGCCGA,0.433
17,CCCGGCCG,0.354
18,GCCCGACA,0.216
19,AGTTCGGC,0.185
20,ACTCCGGC,0.476
21,TAGGAGAA,-0.134
22,AACTCTTC,-0.204
23,GGGAGATA,-0.0385
24,ATCCGCAG,0.259
25,GAGCGCCC,0.00794

row,Sequence,PBM E-score
1,ACGGAGCG,0.396
2,CGCCGGAA,0.432
3,AAGTGCCT,-0.328
4,AGTTCGGA,0.391
5,AATATTGT,0.0529
6,GGAGGTTA,0.101
7,GACCGGCA,0.258
8,ACATCCGT,0.162
9,TCGGAGAA,0.465
10,CCTCCGCC,0.413
11,CGGGGGTA,0.334
12,ATTCCGGC,0.463
13,GTCATGAC,0.0612
14,AGGGCCCG,0.152
15,AAAGCTAT,-0.0422
16,TAACAACA,-0.124
17,TACCAGGA,-0.0496
18,ATGGAGTA,0.0152
19,ACCGGGCA,0.279
20,CGTTCGGC,0.235
21,TATTCCGA,0.453
22,GGCGTGTA,-0.155
23,GCGGAGGA,0.406
24,ACGGAGGC,0.302
25,ATAGTGAT,-0.203

row,Sequence,PBM E-score
1,ACAGGCAA,-0.209
2,CTCCGTCA,0.421
3,ATCACGGA,0.365
4,ACCGCCGG,0.403
5,AATGCCGC,0.352
6,AACTCCAT,0.214
7,AATACCTG,-0.107
8,AGTCCTGC,-0.116
9,AGGACTCC,0.0662
10,CGGCCACG,-0.0321
11,CGTCCATC,0.145
12,GCGCGCTA,0.0544
13,AATGTCCA,-0.115
14,CTCAGTCA,-0.282
15,AACCTCCC,0.0351
16,CCCGGGGA,0.358
17,ATCCCCTG,-0.16
18,GACAGGTA,-0.0451
19,AACTTAGG,-0.156
20,GCATGGCA,0.0442
21,ATGTCCCC,0.042
22,GCAGTCGA,-0.0263
